In PubChem BioAssay (NCATS):
Inconclusive results are not listed. Calls of active or inactive are those of the source. The call rests on the fitted dose curve; in most records, active means well fitted inhibition curve with a large enough effect; inconclusive means small, poorly fitted or top-dose-only effect; inactive means no such curve, though single readings can be large or run the other way. Where a SMILES comes first, the peptide text is derived from it. [ ]: non-standard residue; d: D form. ξ: configuration not given here. ξTyr(βOH) = NC(C(=O)O)C(O)c1ccc(O)cc1

What follows are molecules tested on Zika virus NS2B-NS3 protease (unlinked complex) (assay: Primary screen GU Rhodamine qHTS for Zika virus inhibitors: Unlinked NS2B-NS3 protease assay (AID 1347159; further: nearly all actives have a fitted effect of over 60% in size)). Conditions: Recombinant ZIKV NS2B-NS3 protease, Rhodamine110 substrate fluorescence; series mostly up to 107 µM; activity change, negative = inhibition: at the top concentration.
Summary of the method: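 Percent inhibition derives from the 15-min fluorescence change (ex 480, em 540 nm), normalized to no-enzyme and no-inhibitor wells. Reactions contained 25 nM NS2B-NS3 complex and 1.5 microM substrate in 10 mM Tris-HCl pH 8.0.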
On the % scale 0 is the no-effect control and ±100 the full control effect.

Structure (SMILES) | activity change, negative = inhibition
CC(=O)OC(C)(C)/C=C/C(=O)[C@](C)(O)C1[C@H](O)C[C@@]2(C)[C@@H]3CC=C4[C@@H](C[C@H](O[C@@H]5O[C@H](CO)[C@@H](O)[C@H](O)[C@H]5O)C(=O)C4(C)C)[C@]3(C)C(=O)C[C@]12C (stereo partly drawn) | -0.413% [at 32.5 µM] (inactive)
O=C(O)c1ccnc2cc(-c3nc4ccccc4n3CCN3CCCCC3)sc12 | 22.5% (inactive)
CC(=O)C1CCC(=O)N1Cc1ccccc1 (stereo not drawn) | 1.6% (inactive)
COc1cc(O)cc(C)c1C(=O)O[C@H]1[C@@H](O)[C@@H](n2ccc(=O)[nH]c2=O)O[C@@H]1CO | 3.34% [at 57.1 µM] (inactive)
CC(=O)O[C@H]1C[C@@]2(C)[C@@H](CC[C@H]3[C@@]4(C)C=CC(=O)[C@@H](C)[C@@H]4[C@H](OC(C)=O)C(=O)[C@@]32C)/C1=C(\CCC=C(C)C)C(=O)O | 58.6% [at 57.1 µM] (inactive)
C/C=C1/CC2C(=O)Nc3cc(O)c(OC)cc3C(=O)N2C1 (stereo not drawn) | -19.6% (inactive)
CCCNCCOc1ccc(NC(=O)c2c[nH]c3c2C(=O)CCC3)cc1F | 12.1% (inactive)
COc1cc(Cc2cnc(N)nc2N)c(C(C)C)cc1OC | 18.5% (inactive)
O=C(O)c1ccncc1Nc1nn(CCN2CCC(F)(F)CC2)c2ccc(F)cc12 | 0% (inactive)
COC(=O)C1=CO[C@@H](O[C@@H]2O[C@H](CO)[C@@H](O)[C@H](O)[C@H]2O)[C@@H]2C(C)CC(=O)[C@]12O (stereo partly drawn) | 51.5% [at 57.1 µM] (inactive)
COC(=O)C(CC1(O)c2ccccc2N2C(=O)C(C)(C)N(O)C21)n1cnc2ccccc2c1=O (stereo not drawn) | -5.91% [at 57.1 µM] (inactive)
CCCC(=O)Nc1cccc(NC(=O)c2ccccc2Br)c1 | -17% (inactive)

Each molecule was assayed on Zika virus NS2B-NS3 protease (linked construct) (assay: Primary screen NINDS Rhodamine qHTS for Zika virus inhibitors (AID 1347160; further: nearly all actives have a fitted effect of over 55% in size)). Conditions: purified NS2B-NS3 protease, Rhodamine110 substrate fluorescence; series mostly up to 33.1 µM; activity change, negative = inhibition: at the top concentration.
Summary of the method: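 In 10 mM Tris-HCl pH 8.0 containing 0.01% Tween 20, linked NS2B-NS3 protease (25 nM final) is exposed to test compounds for 15 min. Cleavage of 1.5 microM Rhodamine110 substrate is tracked by fluorescence over 15 min.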

Structure (SMILES) | activity change, negative = inhibition | outcome
c1ccc2c(Nc3nnc(-c4ccncc4)s3)cccc2c1 | 12.8% [at 57.1 µM] (inactive) | –
CC(C)C(O)(CO)CCO[C@@H]1O[C@H](CO[C@H]2OC[C@](O)(CO)[C@H]2O)[C@@H](O)[C@H](O)[C@H]1O (stereo partly drawn) | 3.41% (inactive) | –
O=C(Cc1ccc(Cl)cc1)Nc1cnccc1C(=O)O | -23.6% [at 57.1 µM] (inactive) | –
CC1(CO)CCCC2(C)C1C(OC(=O)c1ccccc1)CC1C(=O)OCC12O (stereo not drawn) | -3.17% (inactive) | –
C[C@@H]1O[C@@H](O[C@H]2[C@H](OC(=O)[C@]34CCC(C)(C)C[C@H]3C3=CCC5[C@@]6(C)CC[C@H](O[C@@H]7O[C@H](CO[C@@H]8OC[C@H](O)[C@H](O)[C@H]8O[C@@H]8OC[C@@H](O)[C@H](O)[C@H]8O)[C@@H](O)[C@H](O)[C@H]7O)C(C)(C)C6CC[C@@]5(C)[C@]3(C)C[C@H]4O)O[C@H](CO)[C@@H](O)[C@@H]2O)[C@H](O[C@@H]2O[C@H](CO)[C@@H](O)[C@H](O)[C@H]2O)[C@H](O)[C@H]1O[C@@H]1OC[C@@H](O)[C@H](O[C@@H]2OC[C@@H](O)[C@H](O)[C@H]2O)[C@H]1O (stereo partly drawn) | 4.54% [at 10.7 µM] (inactive) | –
CC1=C(C)C(=O)OC(C(C)C2C(O)CC3C4C5OC5C5(O)CC(OC6OC(CO)C(OC7OC(C)C(O)C(O)C7O)C(O)C6O)CC(O)C5(C)C4CCC32C)C1 (stereo not drawn) | – | inactive [at 15.1 µM]
CC(C)C1NC(=O)CNC(=O)C2CCCN2C(=O)C(Cc2c[nH]c3ccccc23)NC(=O)CNC(=O)C(C(O)c2ccc(O)cc2)NC(=O)CNC1=O (stereo not drawn) (cyclo(G[ξTyr(βOH)]GWPGV); configuration not given here) | 13% [at 15.1 µM] (inactive) | –
CC(=O)NC(Cc1ccccc1)C(=O)NC(C(=O)O)C(C)C (stereo not drawn) (Ac-Phe-Val-OH; configuration not given here) | – | inactive
C[C@@H]1C[C@@H](O)[C@@]23CO[C@]2(CO)CCC[C@@H]3[C@@]12C[C@@H](c1ccoc1)OC2=O | 13% (inactive) | –
COc1ccc(NC(=O)c2ccc(-c3ccc(C(N)=O)cc3C)cc2)cc1N1CCN(C)CC1 | 33.6% [at 57.1 µM] (inactive) | –
CC1CCC23COC(=O)C2=CC(O)CC3C1(C)CCc1ccoc1 (stereo not drawn) | -7.34% (inactive) | –
CCCCS(=O)(=O)NC(Cc1ccc(OCCCCC2CCNCC2)cc1)C(=O)O (stereo not drawn) | -2.22% [at 57.1 µM] (inactive) | –
COc1cc(/C=C/C(=O)O[C@@H]2C[C@@](O)(C(=O)O)C[C@@H](O)[C@@H]2O)ccc1O | -20% (inactive) | –
C[C@]1(OC(=O)/C=C/c2ccccc2)C[C@@H](O)[C@]2(O)C=CO[C@@H](O[C@@H]3O[C@H](CO)[C@@H](O)[C@H](O)[C@H]3O)[C@@H]21 | -4.42% (inactive) | –
CC(=O)OC(C)(C)/C=C/C(=O)[C@](C)(O)C1[C@H](O)C[C@@]2(C)[C@@H]3CC=C4[C@@H](C[C@H](O[C@@H]5O[C@H](CO)[C@@H](O)[C@H](O)[C@H]5O)C(=O)C4(C)C)[C@]3(C)C(=O)C[C@]12C (stereo partly drawn) | 17.2% [at 15.1 µM] (inactive) | –
O=C(O)c1ccnc2cc(-c3nc4ccccc4n3CCN3CCCCC3)sc12 | 83.5% [at 57.1 µM] (inactive) | –
